The values that follow come from the supplement of paper PMC12669032.

This assay relates to Fusobacterium nucleatum subsp. animalis. The experiment in a line: growth AUC relative to DMSO control (median of replicates) (fraction); higher = more growth (less inhibition), active = hit call of the paper. As to conditions: 20 µM; 24 h;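 active = AUC reduced over 20% with Padj below 0.05 in at least 2 of 3 replicates; inactive = otherwise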. The essentials:
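Area under the growth curve was normalised to the plate median of solvent-only wells, except on the industrial chemical plate, where row and column medians were used. Curves came from gut bacterial monocultures grown anaerobically at 37 °C in mGAM with 20 µM compound (1% DMSO), starting at OD600 0.05 and read at OD600 every hour for 24 h. The minimum OD of each curve was set to 0, and values are medians of three biological replicates grown on separate days.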
With `COP(=S)(OC)Oc1ccc(S(N)(=O)=O)cc1`, the “growth AUC” value was 0.998 (inactive). Take `CCCCOC(=O)[C@@H](C)Oc1ccc(Oc2ccc(C#N)cc2F)cc1`: the “growth AUC” value is 1.01 (inactive).

With `CCC(C)(C)c1ccc(O)cc1`, the “growth AUC” value was 1 (inactive). Regarding `CCCCCCCCCc1ccc(O)cc1`, the “growth AUC” value was 0.989 (inactive). `CC(C)OC(=O)Nc1ccccc1`: the “growth AUC” value was 1.02 (inactive). The result for `CCCCc1c(C)nc(NCC)nc1OS(=O)(=O)N(C)C` reads 0.968 (inactive); that for `CCOP(=S)(OCC)Oc1cc(-c2ccccc2)on1`, 0.973 (inactive).

Consider `C=CC(N)=O`, for which the “growth AUC” value was 1.02 (inactive). Consider `CC(C)C(C(=O)OC(C#N)c1cccc(Oc2ccccc2)c1)c1ccc(OC(F)F)cc1` (stereo not drawn), for which the “growth AUC” value is 0.968 (inactive). In the case of `Oc1ccccc1-c1ccccc1`, the “growth AUC” value was 0.988 (inactive). Regarding `FC(F)C(F)(F)OCC(Cn1cncn1)c1ccc(Cl)cc1Cl` (stereo not drawn), the “growth AUC” value was 1.02 (inactive). As to `Nc1ccc(Cc2ccc(N)c(Cl)c2)cc1Cl`, the “growth AUC” value was 0.997 (inactive). Turning to `Nc1cccc(Cl)c1Cl`, the “growth AUC” value was 1.1 (inactive).

As for `COC(=O)NS(=O)(=O)c1ccc(N)cc1`, the “growth AUC” value was 0.939 (inactive).

On to `CC(C)=CC1C(C(=O)OCc2cccc(Oc3ccccc3)c2)C1(C)C` (mixture of isomers), for which the “growth AUC” value is 1.11 (inactive). For `COP(=S)(OC)SCC(=O)N(c1ccc(Cl)cc1)C(C)C`, the “growth AUC” value was 0.985 (inactive). Take `CC(=O)O.CC(=O)O.CC(=O)O.NC(N)=NCCCCCCCCNCCCCCCCCN=C(N)N`: the “growth AUC” value is 0.729 (inactive). In the case of `N#Cc1c(Cl)c(Cl)c(Cl)c(C#N)c1Cl`, the “growth AUC” value was 0.908 (inactive).
